In PubChem BioAssay AID1851 (National Center for Advancing Translational Sciences (NCATS), 2009):
Values joined by “and” are separate entries in the source; they are usually repeats but may differ in a detail not shown here. Equal entries are not always repeated. In all, about 16,000 compounds went through this assay and about 5,700 (36%) were called active. Inconclusive results (about 24%) are left out. This is one part of the list. A number with no mark means an inactive call. Calls follow the shape of the dose curve; as a rule, active = well fitted curve in the direction sought with a large enough effect; inconclusive = small, poorly fitted or top-dose-only effect, or effect the other way; inactive = no such curve, though single readings can be large or run the other way. Peptide text beside a SMILES is read from it. * marks the point of attachment. Cbz = O=C(OCc1ccccc1)*
% is scaled to controls: 0 for no effect and ±100 for the full control effect.

What follows are compounds tested against Cytochrome P450 1A2 (Homo sapiens) (UniProt P05177) (assay: Cytochrome panel assay with activity outcomes). Settings: recombinant CYP, pro-luciferin dealkylation, luminescence, p450-cyp1a2; series mostly up to 57.1 µM.
Chain of Cytochrome P450 1A2 (Homo sapiens) (P05177 whole entry, looked up): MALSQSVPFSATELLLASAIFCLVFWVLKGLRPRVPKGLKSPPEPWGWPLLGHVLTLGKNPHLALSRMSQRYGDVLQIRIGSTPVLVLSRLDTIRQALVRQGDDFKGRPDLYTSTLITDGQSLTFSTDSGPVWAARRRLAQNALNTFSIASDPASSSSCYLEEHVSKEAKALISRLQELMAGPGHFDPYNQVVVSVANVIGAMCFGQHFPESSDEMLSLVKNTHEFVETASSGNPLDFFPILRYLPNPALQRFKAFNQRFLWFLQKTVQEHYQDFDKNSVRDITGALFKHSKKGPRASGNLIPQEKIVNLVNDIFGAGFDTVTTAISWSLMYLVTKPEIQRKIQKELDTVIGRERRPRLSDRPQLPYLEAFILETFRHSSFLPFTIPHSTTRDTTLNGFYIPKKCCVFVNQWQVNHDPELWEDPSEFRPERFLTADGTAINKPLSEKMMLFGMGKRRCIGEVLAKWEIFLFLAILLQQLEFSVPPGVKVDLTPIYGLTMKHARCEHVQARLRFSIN
With `O=C(O)[C@@H](O)[C@@H](O)[C@H](O)[C@H](O)CO` the activity, negative = inhibition was -5.55% [at 2.29 µM]. Work on `Cc1ccc(S(=O)(=O)Oc2cc(N)c3c(n2)CCC3)cc1` yielded an activity, negative = inhibition of -19.4% [at 2.29 µM]. `CN(C)CCOC(=O)C1(c2ccccc2)CCOCC1` was tested, and the AC50 was “inactive”. For `O=[N+]([O-])c1ccc(N2CCOCC2)nc1`, the AC50 was 11.2 µM (active). `CCS(=O)(=O)N1CCC(C(=O)NCc2ccco2)CC1` was tested, and the AC50 was “inactive”. With `Cc1noc(C)c1C(=O)N1CCC2(CCCN(Cc3ccccc3)C2)CC1` the AC50 was “inactive”. For `COc1ccc(C(=O)N2CCC[C@@]3(CCN(C(=O)Nc4cccc(C#N)c4)C3)C2)cc1`, the AC50 was “inactive”. In the case of `Cc1cccc(Nc2ccccc2C(=O)OCC(=O)NCc2ccco2)c1C`, the AC50 is reported as 12.6 µM (active). In the case of `COc1cccc(-c2ccc3ncnc(NCc4cccs4)c3c2)c1`, the AC50 is reported as 0.501 µM (active). `O=C(O)/C(=C\c1ccccc1)Cc1ccccc1` was tested, and the activity, negative = inhibition was -18.4% [at 11.4 µM]. `CN1CCCC[C@@H]1CCN1c2ccccc2Sc2ccc(S(C)=O)cc21` (stereo partly drawn) was tested, and the AC50 was “inactive”. For `COCCN1C(=O)c2ccccc2C(C(=O)Nc2ccc3c(c2)OCCO3)C1c1ccc(F)cc1` (stereo not drawn), the AC50 was “inactive”. `Cc1cnc(CNc2ncnc3ccc(-c4ccoc4)cc23)cn1` was tested, and the AC50 was 12.6 µM (active). For `Cc1cccc(NC(=O)CSc2nc(-c3ccccc3)c(C#N)c(=O)[nH]2)c1C`, the AC50 was “inactive”. `CCn1c(C)cc(/C=C2\NC(=O)N(Cc3ccc(Cl)cc3)C2=O)c1C` was tested, and the AC50 was 0.355 µM (active). With `COc1ccc(C2/C(=C(/O)c3ccccc3)C(=O)C(=O)N2CC(C)O)c(OC)c1` (stereo not drawn) the AC50 was “inactive”. With `O=[N+]([O-])c1ccc(S(=O)(=O)Cc2ccccc2)c2nonc12` the activity, negative = inhibition was -5.25% [at 2.29 µM]. In the case of `COC(=O)CCC(NC(=O)OCc1ccccc1)C(=O)NC(CC(C)C)C(=O)OC` (stereo not drawn) (Cbz-Glu(OMe)-Leu-OMe; configuration not given here), the AC50 is reported as “inactive”. `CC(C)CN(C)c1nc(N)c(C(=O)N=C(N)N)nc1Cl` was tested, and the AC50 was 0.794 µM (active). With `COc1cccc(-c2cncnc2NCCc2cnc[nH]2)c1` the AC50 was 0.398 µM (active). For `CCCCOc1ccc(-c2nnn(CC(=O)c3c[nH]c4ccccc34)n2)cc1`, the AC50 was “inactive”. With `C#C[C@]1(O)CC[C@@H]2[C@H]3CCc4cc(OC)ccc4[C@@H]3CC[C@@]21C` the AC50 was 0.501 µM (active). For `CCN1CCC[C@H]1CNC(=O)c1c(OC)ccc(Br)c1OC`, the AC50 was “inactive”. For `CN(C)c1ncc2ncc(=O)n(C3CC3)c2n1`, the AC50 was 3.16 µM (active). With `Cc1ccc2nc(SCC(=O)Nc3nnc(SCC(N)=O)s3)[nH]c2c1` the AC50 was 14.1 µM (active). In the case of `Cn1ccc2cc3c(cc21)CCN3C(=O)Nc1cccnc1`, the AC50 is reported as 25.1 nM (active) and 3.98 nM (active). For `CN1CCN(c2nc3cc(C(F)(F)F)ccc3n3cccc23)CC1`, the AC50 was 200 nM (active) and 39.8 nM (active). With `Cn1c(=O)cnc2cnc(Oc3ccccc3)nc21` the AC50 was 10 µM (active).
